Shown are actives, neighbours in structure and some others; about 32% of the full set was active somewhere.
CYP2C9 inh – blockers of cytochrome P450 2C9 activity – biochemical, luminescence, ADME assay, primary screen; P11712; CYP2C9 Supersomes, luciferin-H conversion; inhibition, % at 5 µM; actives 20% (n = 96,000); AID 777, 2007;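 active = blocking of liver enzyme CYP2C9 beyond about 50% at 5 µM, limit read from the data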
Target sequence (P11712 whole entry, looked up): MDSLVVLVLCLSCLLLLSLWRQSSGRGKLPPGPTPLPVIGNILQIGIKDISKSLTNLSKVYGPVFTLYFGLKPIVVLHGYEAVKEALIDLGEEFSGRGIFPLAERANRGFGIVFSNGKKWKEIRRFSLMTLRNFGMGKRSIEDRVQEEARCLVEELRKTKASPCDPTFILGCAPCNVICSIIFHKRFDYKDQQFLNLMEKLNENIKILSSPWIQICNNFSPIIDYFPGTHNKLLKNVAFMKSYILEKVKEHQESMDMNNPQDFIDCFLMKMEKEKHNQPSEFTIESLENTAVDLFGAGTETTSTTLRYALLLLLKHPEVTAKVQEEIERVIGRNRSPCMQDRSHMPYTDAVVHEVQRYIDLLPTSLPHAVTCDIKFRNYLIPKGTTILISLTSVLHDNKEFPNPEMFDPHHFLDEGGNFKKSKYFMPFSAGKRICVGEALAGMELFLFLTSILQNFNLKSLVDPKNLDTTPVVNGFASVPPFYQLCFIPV
CYP2C19 activ – human CYP2C19 activators, primary screen, biochemical, luminescence | Cytochrome P450 2C19 (Homo sapiens), P33261 | recombinant CYP2C19, luciferin-H EGE luminescence; stronger effect = higher value; 0 = fully inhibited enzyme, 1 = untreated enzyme | activation factor at 5 µM | 96,000 tested, under 10 active;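 active = activation factor of at least 2 at 5 µM in the primary screen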
CYP2C9 activ – human CYP2C9 activators, primary screen, biochemical, luminescence | Cytochrome P450 2C9 (Homo sapiens), P11712 | recombinant CYP2C9, luciferin-H conversion; stronger effect = higher value; factor 1 = untreated enzyme, 0 = blocked | actives 1.4% (n = 96,000) | activation factor at 5 µM | AID 1024, 2008;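 active = activation factor of 2 or more for CYP2C9 at a 5 µM dose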
PostGolgi yeast – phenotypic screen on post-Golgi transport, primary screen; post-Golgi transport phenotypic cell assay; actives 0.9% (n = 98,000); AID 739, 2007; inhibition, % at 10 µM;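 also: yeast cells grown in 1536-well plates; yeast grown about 18 h at 30C before absorbance read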
PostGolgi ctrl – growth inhibition of yeast control strain, primary screen, counter-screen for post-Golgi transport modulator project; efflux-deficient yeast background strain, growth absorbance A615, 16 h; inhibition, % at 10 µM; actives 5% (n = 98,000); AID 738, 2007
CYP2C19 inh – blockers of cytochrome P450 2C19 activity – biochemical, luminescence, ADME assay, primary screen. P33261. CYP2C19 Supersomes, luciferin-H EGE luminescence, 30 min. inhibition, % at 5 µM. actives 21% (n = 96,000). AID 778, 2007;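 active = CYP2C19 inhibition above a set limit at 5 µM in the primary screen, cut at about 50% in these data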
Numbers stand for hits; . = inactive; / = no result given. Rule as the data show it, unless noted: active = inhibition above about 30%; inactive = the rest.

SMILES | CYP2C9 inh | CYP2C19 activ | CYP2C9 activ | PostGolgi yeast | PostGolgi ctrl | CYP2C19 inh
Cc1nc2ccc(S(=O)(=O)NC(C(=O)N3CCn4c3nc3ccccc34)C(C)C)cc2s1 (stereo not drawn) | . | . | . | . | . | .
COc1cccc(C(=O)N2CCN(C(=O)c3cccs3)CC2)c1OC | . | . | . | . | . | .
CCOc1cc(C)c(Cl)cc1S(=O)(=O)N1CCCC1 | . | . | . | . | . | .
CC(=NCc1ccco1)c1c(O)n(C2CCCCC2)c(=O)[nH]c1=O | 55 | . | . | . | 44 | 97
O=C(CN1CCN(S(=O)(=O)c2ccccc2)CC1)NC(=O)NCc1ccccc1 | 62.3 | . | . | . | . | .
CC(=O)N1CCc2cc(S(=O)(=O)NCCC(=O)Nc3cccc(C)c3C)ccc21 | . | . | . | . | . | .
C=CCn1c(CCNC(=O)c2cccs2)nnc1SCC(=O)Nc1cccc(F)c1 | 90.3 | . | . | . | . | 71.8
COc1cc(OC)nc(NC(=O)COC(=O)C2CCCCC2)n1 | . | . | . | . | . | .
Cc1ccc(NC2=Nc3ccccc3CC2)cc1 | . | . | . | . | . | 83.7
Cc1[nH]c2c(Br)cccc2c1[C@H]1[C@@H](CC#N)C1(C)C | 55 | . | . | . | 39 | .
Cc1cc(C)cc(OCC(=O)Nc2ccc3c4c(cccc24)CC3)c1 | . | . | . | . | . | .
CCN1CCN(c2ncc(C(=O)N3CCCc4ccccc43)c3ccccc23)CC1 | . | . | . | . | . | 81
COCCn1c(-c2ccc(OC)cc2)nc2oc3cc(OC)ccc3c(=O)c2c1=O | . | . | . | . | . | .
O=C(CSc1nc2sc3c(c2c(=O)n1-c1ccccc1)CCCC3)NCc1ccco1 | . | . | . | . | 32 | .
O=C(OCc1ccccc1)C1=[N+]([O-])OC(C(=O)OCc2ccccc2)C1c1c[nH]c2ccccc12 (stereo not drawn) | 96 | . | . | . | . | 84
Cc1ccc(OCC(=O)Nc2cccc(-c3nnc(-c4ccccc4)o3)c2)cc1 | / | / | / | . | . | /
CC(=O)Nc1ccc(C(=O)NC(CC(=O)O)c2ccc(Cl)cc2)cc1 (stereo not drawn) | . | . | . | . | . | .
CCOc1cc(C(=O)Nc2ccc3c4c(cccc24)C(=O)N3CC)cc(OCC)c1OCC | 57 | . | . | . | . | .
CCCCN(CCCC)S(=O)(=O)c1ccc(SCC(=O)OCC)c([N+](=O)[O-])c1 | 67 | . | . | . | . | .
Cc1cccc(CN2CCCC(C(=O)N3CCc4ccccc4C3)C2)c1 (stereo not drawn) | . | . | . | . | . | 64
CC(=O)c1ccc(-c2nc3ccccc3n2C)o1 | . | . | . | . | . | 61
CCOc1ccc(C2C(C(=O)c3ccco3)=C(O)C(=O)N2Cc2cccnc2)cc1 (stereo not drawn) | . | . | . | . | . | .
CCOc1ccc(Br)cc1/C(C)=N\NC1=NCCN1 | . | . | . | . | . | .
CCOC(=O)CSC1=C(C#N)C(c2ccc(C)cc2)C(C(=O)OC)C(=O)N1 (stereo not drawn) | . | . | . | . | . | 54
O=C(CNCCC1=CCCCC1)Nc1ccc(N2CCCCCC2)cc1 | . | . | . | . | 100 | .
SMILES | CYP2C9 inh | CYP2C19 activ | CYP2C9 activ | PostGolgi yeast | PostGolgi ctrl | CYP2C19 inh
Cc1ccc(S(=O)(=O)Nc2nc3ccc(S(=O)(=O)N4CCCC4)cc3s2)cc1 | 98 | . | . | . | . | .
O=C(Nc1ccccc1)C1CCN(C(=O)c2ccccc2)CC1 | . | . | . | . | . | .
COc1ccc(OCC(=O)N(C)Cc2ccccc2)cc1 | . | . | . | . | . | 97.1
Cc1ccc(C(=O)N2c3ccc(F)cc3CCC2C)o1 (stereo not drawn) | . | . | . | . | . | 53
COc1cc(OC)c(C2N(C)c3ccccc3N2C)cc1OC | . | . | . | . | . | .
O=C(N/N=C/c1ccc(Cl)cc1)c1sccc1OCc1ccc(F)cc1 | . | . | . | . | . | .
CN(C)S(=O)(=O)c1ccc2c(c1)c(=O)c(C(=O)N1CCN(c3ccccn3)CC1)cn2C | . | . | . | . | . | .
OC(COc1ccc2ccccc2c1Br)Cn1cnc(-c2ccccc2)c1 (stereo not drawn) | . | . | . | . | 53 | .
CCC(=O)NC(=S)Nc1ccccc1OC | . | . | . | . | . | .
CC1CCCN(C(=O)CSc2nc3ccccc3o2)C1 (stereo not drawn) | . | . | . | . | . | .
CC(=O)Nc1cccc(-c2csc(Nc3ccccn3)n2)c1 | . | . | . | . | . | .
Cc1ccc(SC(C)c2nc(-c3ccccc3)no2)cc1 (stereo not drawn) | 85 | . | . | . | . | 90
Cc1nc(SCC(=O)NCC2CCCO2)c2oc3ccccc3c2n1 (stereo not drawn) | . | . | . | . | . | 52
CCn1c(SCc2cccc(C(=O)O)c2)nnc1-c1ccccc1 | . | . | . | . | . | .
CCCCC(=O)N(c1ccc(C)c(C)c1)C1C=CS(=O)(=O)C1 (stereo not drawn) | . | . | . | . | . | .
O=C(NCC1c2ccccc2CCN1C(=O)CN1C(=O)c2ccccc2C1=O)C1CCCCC1 (stereo not drawn) | 72.0 | . | . | . | . | .
Cn1c(=O)n(C)c2cc(S(=O)(=O)NCc3ccccc3)ccc21 | . | . | . | . | . | .
O=c1c(C(c2ccccc2)c2c(O)sc3ccccc3c2=O)c(O)sc2ccccc12 | 94.9 | . | . | . | . | .
CCc1ccc(N2CCN(C(=O)c3ccc(OC)c(OC)c3)CC2)cc1 | . | . | . | . | . | .
Fc1cccc(CN2CCN(c3ncccn3)CC2)c1 | . | . | . | . | . | .
Cn1ccnc1SCc1cc(=O)[nH]c2ccccc12 | . | . | . | . | . | .
CCCN(CCC)S(=O)(=O)c1ccc(NC(=O)COc2ccccc2)cc1 | 99.3 | . | . | . | . | 86.8
CCn1c(Cn2nnc(-c3ccccc3)n2)nnc1SCC(=O)Nc1ccc(C(C)=O)cc1 | . | . | . | . | . | .
O=C(NCc1ccco1)C1CCC(N2C(=O)c3ccccc3C2=O)CC1 (stereo not drawn) | . | . | . | . | . | .
CCN(CC)S(=O)(=O)c1ccc(-c2nnc(SCC(=O)Nc3ccc4c(c3)OCO4)o2)cc1 | 72 | . | . | . | . | .
Cc1ccc(-c2cc(C(F)(F)F)n3ncc(C(=O)NCc4ccco4)c3n2)cc1 | 54 | . | . | . | . | .
CCOC(=O)N1CCN(C(=O)CSCC(=O)N=c2sc3ccccc3n2C)CC1 | . | . | . | . | . | .
c1ccc(-n2c(Sc3cnccn3)nnc2-c2cccs2)cc1 | . | . | . | . | . | 71
